Measurements published in PubChem BioAssay (NCATS).
Results filed as inconclusive are left out. Unmarked numbers belong to inactive results. The source made the active and inactive calls. Calls come from the whole dose curve; as a rule, active = well fitted curve in the direction sought with a large enough effect; inconclusive = small, poorly fitted or top-dose-only effect, or another doubt; inactive = no such curve, though single readings can be large; an effect the other way counts as inactive or inconclusive.

Molecular target: Voltage-gated inwardly rectifying potassium channel KCNH2 (Homo sapiens) (UniProt Q12809)
Sequence (Q12809 whole entry, looked up): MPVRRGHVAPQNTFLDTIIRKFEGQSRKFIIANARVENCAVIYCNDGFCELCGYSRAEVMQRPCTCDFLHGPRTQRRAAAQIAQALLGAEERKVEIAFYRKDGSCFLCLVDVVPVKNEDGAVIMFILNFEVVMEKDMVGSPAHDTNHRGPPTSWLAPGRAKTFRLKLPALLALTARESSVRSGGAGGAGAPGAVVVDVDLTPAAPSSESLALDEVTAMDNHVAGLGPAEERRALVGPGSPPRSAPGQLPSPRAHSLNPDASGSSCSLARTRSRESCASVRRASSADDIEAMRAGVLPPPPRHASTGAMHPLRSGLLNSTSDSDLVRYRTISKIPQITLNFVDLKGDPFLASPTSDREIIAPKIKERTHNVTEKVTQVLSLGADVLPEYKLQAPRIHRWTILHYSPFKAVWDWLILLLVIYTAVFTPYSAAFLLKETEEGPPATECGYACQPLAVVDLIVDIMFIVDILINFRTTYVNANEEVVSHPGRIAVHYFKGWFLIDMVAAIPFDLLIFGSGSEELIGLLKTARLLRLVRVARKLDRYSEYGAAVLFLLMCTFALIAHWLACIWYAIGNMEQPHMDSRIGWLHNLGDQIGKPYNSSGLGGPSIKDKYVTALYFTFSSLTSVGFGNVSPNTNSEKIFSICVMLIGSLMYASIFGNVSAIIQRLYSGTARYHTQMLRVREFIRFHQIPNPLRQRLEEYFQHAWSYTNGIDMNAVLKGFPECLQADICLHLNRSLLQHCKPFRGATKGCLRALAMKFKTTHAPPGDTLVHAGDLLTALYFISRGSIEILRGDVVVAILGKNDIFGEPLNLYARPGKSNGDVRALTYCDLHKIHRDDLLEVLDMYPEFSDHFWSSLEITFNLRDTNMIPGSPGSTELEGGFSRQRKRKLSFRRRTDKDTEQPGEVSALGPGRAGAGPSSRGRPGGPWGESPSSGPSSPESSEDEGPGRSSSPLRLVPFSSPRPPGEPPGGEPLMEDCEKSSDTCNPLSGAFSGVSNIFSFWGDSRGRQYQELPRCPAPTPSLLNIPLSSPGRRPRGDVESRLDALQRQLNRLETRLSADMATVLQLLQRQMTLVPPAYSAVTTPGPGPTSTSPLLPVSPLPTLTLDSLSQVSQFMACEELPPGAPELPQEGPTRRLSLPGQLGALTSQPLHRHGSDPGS
Experiment: qHTS Assay for Small Molecule Inhibitors of the Human hERG Channel Activity (AID 588834);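 note: lower thallium flux fluorescence means stronger hERG block; nearly all actives have a fitted effect of over 50% in size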; note: potency is the fitted concentration of half-maximal effect; for activity change, negative = inhibition: top concentration of the series differs between compounds; % is set by controls: 0 for no effect and ±100 for the full control effect
Details: U2OS BacMam hERG, FluxOR thallium flux fluorescence; series mostly up to 46.1 µM; activity change, negative = inhibition: at the top concentration
In short: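 U2OS cells BacMam-transduced with hERG, 2000 cells/well, compound ~10 min at 37 °C before stimulation buffer. FluxOR thallium flux fluorescence read kinetically on FDSS; decrease indicates block; AC50 from Hill fits.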

Q: Which “activity change, negative = inhibition” value does the source give for `CCCC1CCCCN1` (stereo not given) here?
A: 21.1%

Q: Which “activity change, negative = inhibition” value does the source give for `NP(N)(=O)NC(=O)c1ccc(F)cc1` here?
A: 1.17%

Q: With `Cc1ccc2c(c1)C1CN(C)CCC1N2` (stereo not given) as the compound, how does the “activity change, negative = inhibition” value read?
A: 6.28%

Q: For `CN(C)[C@@H]1C(=O)C(C(N)=O)=C(O)[C@@]2(O)C(=O)C3=C(O)c4c(O)cccc4[C@@](C)(O)[C@H]3C[C@@H]12`, which “activity change, negative = inhibition” value is on record?
A: 16.9% [at 20.6 µM]

Q: For `C=C1C[C@@H]2[C@H](CC[C@]3(C)C(=O)CC[C@@H]23)[C@@]2(C)C=CC(=O)C=C12`, which “activity change, negative = inhibition” value is on record?
A: 3.04%

Q: Which “activity change, negative = inhibition” value does the source give for `N[C@@H](Cc1ccc(Oc2cc(I)c(O)c(I)c2)c(I)c1)C(=O)O` here?
A: 9.25%

Q: With `Clc1ccc(CCC(Cn2ccnc2)Sc2c(Cl)cccc2Cl)cc1` (stereo not given) as the compound, how does the Potency read?
A: 5010 nM (active)

Q: Which Potency does the source give for `C=CCN1CC[C@]23c4c5ccc(O)c4O[C@H]2C(=O)CC[C@@]3(O)[C@H]1C5` here?
A: inactive

Q: For `O=C1CC[C@@]2(O)[C@H]3Cc4ccc(O)c5c4[C@@]2(CCN3CC2CC2)[C@H]1O5`, which “activity change, negative = inhibition” value is on record?
A: -24%

Q: For `CN1CCN(C(=O)O[C@H]2c3nccnc3C(=O)N2c2ccc(Cl)cn2)CC1`, which “activity change, negative = inhibition” value is on record?
A: -2.92%

Q: For `FC(F)(F)c1cccc(C2=CCN(CCc3ccc4ccccc4c3)CC2)c1`, which Potency is on record?
A: 1580 nM (active)

Q: For `O=C(NC(O)C(Cl)(Cl)Cl)NC(O)C(Cl)(Cl)Cl` (stereo not given), which “activity change, negative = inhibition” value is on record?
A: 1.51%

Q: Which “activity change, negative = inhibition” value does the source give for `Clc1cccc(N2CCNCC2)c1` here?
A: 9.58%

Q: Which “activity change, negative = inhibition” value does the source give for `CCN(C(C)=O)c1cccc(-c2ccnc3c(C#N)cnn23)c1` here?
A: -0.326%

Q: Which “activity change, negative = inhibition” value does the source give for `CN1C(=S)CN=C(c2ccccc2)c2cc(Cl)ccc21` here?
A: -14.1%

Q: With `C=C1CC[C@@]2(O)[C@H]3Cc4ccc(O)c5c4[C@@]2(CCN3CC2CC2)[C@H]1O5` as the compound, how does the “activity change, negative = inhibition” value read?
A: -6.44%

Q: With `CC(=O)Nc1cc([As](=O)(O)O)ccc1O` as the compound, how does the “activity change, negative = inhibition” value read?
A: 6.08%

Q: With `CC[N+]1(C)CCCC(OC(=O)C(O)(c2ccccc2)c2ccccc2)C1` (stereo not given) as the compound, how does the “activity change, negative = inhibition” value read?
A: 10.3%

Q: With `CC1NCCOC1c1ccccc1` (stereo not given) as the compound, how does the “activity change, negative = inhibition” value read?
A: 10.1%

Q: For `CCn1cc(C(=O)O)c(=O)c2ccc(C)nc21`, which Potency is on record?
A: inactive

Q: Which “activity change, negative = inhibition” value does the source give for `CC(C)(N)Cc1ccc(Cl)cc1` here?
A: 6.37%

Q: With `CCC(C(N)=O)N1CCCC1=O` (stereo not given) as the compound, how does the “activity change, negative = inhibition” value read?
A: -6.82%

Q: Which “activity change, negative = inhibition” value does the source give for `N[C@@H]1C[C@H]1c1ccccc1` here?
A: -7.8%

Q: For `CCOC(=O)C1(c2ccccc2)CCN(CCC(C#N)(c2ccccc2)c2ccccc2)CC1`, which Potency is on record?
A: 355 nM (active)

Q: Which “activity change, negative = inhibition” value does the source give for `CC(C)NCC(O)c1ccccc1Cl` (stereo not given) here?
A: 6.05%

Q: For `CCC1C(=O)OCC1Cc1cncn1C` (stereo not given), which “activity change, negative = inhibition” value is on record?
A: 0.622%

Q: For `CC(C)[N+](C)(CCOC(=O)C1c2ccccc2Oc2ccccc21)C(C)C`, which “activity change, negative = inhibition” value is on record?
A: 3.35%

Q: Which “activity change, negative = inhibition” value does the source give for `CN(C)CCc1ccc(O)cc1` here?
A: 1.89%

Q: With `COc1ccc(Cc2nccc3cc(OC)c(OC)cc23)cc1OC` as the compound, how does the Potency read?
A: inactive

Q: Which “activity change, negative = inhibition” value does the source give for `CC(C)(C)NCC(O)c1cc(Cl)c(N)c(Cl)c1` (stereo not given) here?
A: 25.9%

Q: With `C#CCN(C)[C@H](C)Cc1ccccc1` as the compound, how does the “activity change, negative = inhibition” value read?
A: -7.12%

Q: Which “activity change, negative = inhibition” value does the source give for `CC[N+](CC)(CC)CC` here?
A: 30.3%

Molecular target: Luciferin 4-monooxygenase (Photinus pyralis) (UniProt P08659)
Sequence (P08659 whole entry, looked up): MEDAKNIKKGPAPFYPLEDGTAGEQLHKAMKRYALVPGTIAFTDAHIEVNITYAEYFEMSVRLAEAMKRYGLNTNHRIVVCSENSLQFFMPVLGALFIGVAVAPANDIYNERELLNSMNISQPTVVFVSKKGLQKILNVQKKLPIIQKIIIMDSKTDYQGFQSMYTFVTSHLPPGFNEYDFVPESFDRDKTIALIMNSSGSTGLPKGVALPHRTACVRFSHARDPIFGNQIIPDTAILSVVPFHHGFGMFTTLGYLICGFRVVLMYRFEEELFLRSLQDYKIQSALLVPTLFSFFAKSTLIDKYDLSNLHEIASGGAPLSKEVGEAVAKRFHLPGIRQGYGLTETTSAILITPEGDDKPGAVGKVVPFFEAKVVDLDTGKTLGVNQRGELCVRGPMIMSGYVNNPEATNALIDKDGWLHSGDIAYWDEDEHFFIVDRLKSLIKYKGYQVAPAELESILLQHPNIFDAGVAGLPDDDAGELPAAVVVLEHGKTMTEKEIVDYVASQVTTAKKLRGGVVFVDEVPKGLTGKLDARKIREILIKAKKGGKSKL
Experiment: Biochemical firefly luciferase enzyme assay for NPC (AID 624030);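 note: purified P. pyralis luciferase at 10 nM with luciferin and ATP substrate; 0% = DMSO and -100% = full luciferase inhibition by PTC124 control; nearly all actives have a fitted effect of over 70% in size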
Details: purified P. pyralis luciferase, luminescence, 5 min; series mostly up to 58.6 µM; activity change, negative = inhibition: at the top concentration
In short: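 Counter-screen for direct inhibition of the luciferase enzyme by approved-drug library compounds, run at 10 nM enzyme in 50 mM Tris acetate (final). Luminescence was read within 5 min of enzyme-buffer addition and normalized to PTC124 versus DMSO (0%).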

Q: For `CCCC1CCCCN1` (stereo not given), which “activity change, negative = inhibition” value is on record?
A: -5.95%

Q: With `NP(N)(=O)NC(=O)c1ccc(F)cc1` as the compound, how does the “activity change, negative = inhibition” value read?
A: 27.1%

Q: With `CN1CCN(C(=O)O[C@H]2c3nccnc3C(=O)N2c2ccc(Cl)cn2)CC1` as the compound, how does the “activity change, negative = inhibition” value read?
A: 0.415%

Q: Which “activity change, negative = inhibition” value does the source give for `FC(F)(F)c1cccc(C2=CCN(CCc3ccc4ccccc4c3)CC2)c1` here?
A: -1.1%

Q: With `O=C(NC(O)C(Cl)(Cl)Cl)NC(O)C(Cl)(Cl)Cl` (stereo not given) as the compound, how does the “activity change, negative = inhibition” value read?
A: -1.66%

Q: Which “activity change, negative = inhibition” value does the source give for `Clc1cccc(N2CCNCC2)c1` here?
A: 3.52%

Q: For `CCN(C(C)=O)c1cccc(-c2ccnc3c(C#N)cnn23)c1`, which “activity change, negative = inhibition” value is on record?
A: 5.21%

Q: Which “activity change, negative = inhibition” value does the source give for `CN1C(=S)CN=C(c2ccccc2)c2cc(Cl)ccc21` here?
A: -2.58%

Q: For `C=C1CC[C@@]2(O)[C@H]3Cc4ccc(O)c5c4[C@@]2(CCN3CC2CC2)[C@H]1O5`, which “activity change, negative = inhibition” value is on record?
A: 0.417%

Q: For `CC(=O)Nc1cc([As](=O)(O)O)ccc1O`, which “activity change, negative = inhibition” value is on record?
A: 0.916%

Q: With `CC[N+]1(C)CCCC(OC(=O)C(O)(c2ccccc2)c2ccccc2)C1` (stereo not given) as the compound, how does the “activity change, negative = inhibition” value read?
A: 0.215%

Q: Which “activity change, negative = inhibition” value does the source give for `CC1NCCOC1c1ccccc1` (stereo not given) here?
A: -3.19%

Q: For `CC(C)(N)Cc1ccc(Cl)cc1`, which “activity change, negative = inhibition” value is on record?
A: -0.575%

Q: For `CCC(C(N)=O)N1CCCC1=O` (stereo not given), which “activity change, negative = inhibition” value is on record?
A: -4.46%

Q: Which Potency does the source give for `CCOC(=O)C1(c2ccccc2)CCN(CCC(C#N)(c2ccccc2)c2ccccc2)CC1` here?
A: inactive

Q: Which “activity change, negative = inhibition” value does the source give for `CC(C)NCC(O)c1ccccc1Cl` (stereo not given) here?
A: 2.1%

Q: Which “activity change, negative = inhibition” value does the source give for `CN(C)CCc1ccc(O)cc1` here?
A: -0.988%

Q: With `CC(C)(C)NCC(O)c1cc(Cl)c(N)c(Cl)c1` (stereo not given) as the compound, how does the “activity change, negative = inhibition” value read?
A: -0.15%

Q: For `CC[N+](CC)(CC)CC`, which “activity change, negative = inhibition” value is on record?
A: 1.48%

Tested on: not listed separately
Experiment: S16 Schwann cell viability assay (CellTiter-Glo assay) (AID 624031);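 note: cellular ATP luminescence as a viability measure; plate controls were DMSO-treated cells for no effect and cell-free wells for full effect; nearly all actives have a fitted effect of over 70% in size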
Details: S16 rat Schwann cells viability, 24 h; series mostly up to 57.5 µM; activity change, negative = cytotoxicity: at the top concentration
In short: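 Native S16 rat Schwann cells, 500-750 cells/well in DMEM with 10% FBS, dosed with compound after overnight culture and incubated 24h at 37 degree Celsius/5% CO2. Viability by CellTiter-Glo luminescence; % activity normalized to no-cell wells and DMSO-treated cells.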

Q: For `CCCC1CCCCN1` (stereo not given), which “activity change, negative = cytotoxicity” value is on record?
A: 10.3%

Q: For `NP(N)(=O)NC(=O)c1ccc(F)cc1`, which “activity change, negative = cytotoxicity” value is on record?
A: -24.6%

Q: Which “activity change, negative = cytotoxicity” value does the source give for `CN1CCN(C(=O)O[C@H]2c3nccnc3C(=O)N2c2ccc(Cl)cn2)CC1` here?
A: -16.9%

Q: With `FC(F)(F)c1cccc(C2=CCN(CCc3ccc4ccccc4c3)CC2)c1` as the compound, how does the “activity change, negative = cytotoxicity” value read?
A: 0.346%

Q: Which “activity change, negative = cytotoxicity” value does the source give for `O=C(NC(O)C(Cl)(Cl)Cl)NC(O)C(Cl)(Cl)Cl` (stereo not given) here?
A: -3.74%

Q: For `Clc1cccc(N2CCNCC2)c1`, which “activity change, negative = cytotoxicity” value is on record?
A: -21.3%

Q: Which “activity change, negative = cytotoxicity” value does the source give for `CCN(C(C)=O)c1cccc(-c2ccnc3c(C#N)cnn23)c1` here?
A: 9.11%

Q: For `CN1C(=S)CN=C(c2ccccc2)c2cc(Cl)ccc21`, which “activity change, negative = cytotoxicity” value is on record?
A: -29.3%

Q: For `C=C1CC[C@@]2(O)[C@H]3Cc4ccc(O)c5c4[C@@]2(CCN3CC2CC2)[C@H]1O5`, which “activity change, negative = cytotoxicity” value is on record?
A: -5.48%

Q: For `CC(=O)Nc1cc([As](=O)(O)O)ccc1O`, which “activity change, negative = cytotoxicity” value is on record?
A: 4.94%

Q: For `CC[N+]1(C)CCCC(OC(=O)C(O)(c2ccccc2)c2ccccc2)C1` (stereo not given), which “activity change, negative = cytotoxicity” value is on record?
A: 0%

Q: With `CC1NCCOC1c1ccccc1` (stereo not given) as the compound, how does the “activity change, negative = cytotoxicity” value read?
A: -2.61%

Q: Which “activity change, negative = cytotoxicity” value does the source give for `CC(C)(N)Cc1ccc(Cl)cc1` here?
A: -2.53%

Q: With `CCC(C(N)=O)N1CCCC1=O` (stereo not given) as the compound, how does the “activity change, negative = cytotoxicity” value read?
A: 1.32%

Q: Which “activity change, negative = cytotoxicity” value does the source give for `CCOC(=O)C1(c2ccccc2)CCN(CCC(C#N)(c2ccccc2)c2ccccc2)CC1` here?
A: -8.81%

Q: Which “activity change, negative = cytotoxicity” value does the source give for `CC(C)NCC(O)c1ccccc1Cl` (stereo not given) here?
A: -0.344%

Q: With `CN(C)CCc1ccc(O)cc1` as the compound, how does the “activity change, negative = cytotoxicity” value read?
A: -23.5%

Q: For `CC(C)(C)NCC(O)c1cc(Cl)c(N)c(Cl)c1` (stereo not given), which “activity change, negative = cytotoxicity” value is on record?
A: 3.57%

Q: With `CC[N+](CC)(CC)CC` as the compound, how does the “activity change, negative = cytotoxicity” value read?
A: -1.7%
